Source: PubChem
KCNH2 3.1 inh: KCNH2 3.1 (human) potassium channel inhibition; 340,000 compounds, 0.95% hits; U2OS KCNH2 3.1, thallium flux FluxOr; stronger effect = lower value; activity change, % (tested at about 1.8 µM);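 active = maximum activity change below -70%; inconclusive = maximum activity change from -70% to -50%; inactive = maximum activity change above -50%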;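 note: thallium influx rate constant from kinetic fluorescence after stimulation buffer; % is set by controls: 0 for no effect and ±100 for the full control effect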
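Virally transduced U2OS (3.1 isoform, 4 h infection in dark at RT) → overnight 37 C → FluxOr + Red40 in HBSS/HEPES, 45 min → stimulation buffer, 2 min kinetic read → rate constant vs DMSO controls.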
MCF10A rereplic: DNA re-replication induction in MCF 10a cells; MCF 10A DNA re-replication, Hoechst nuclear intensity, 48 h; Potency, µM (highest dose often 46.1 µM), for inactives: at the highest dose activity, positive = re-replication, hits mostly activators; AID 624296; 350,000 compounds, 2.9% hits; note: potency is the fitted concentration of half-maximal effect; % of control where 0% means no effect; nearly all actives have a fitted effect of over 50% in size
SW480 rerep: DNA re-replication induction in SW480 cells; Potency, µM (series often up to 46.1 µM), inactives show at the highest dose re-replication activation, most hits filed as activators; SW480 DNA re-replication, Hoechst DNA content imaging, 48 h; 340,000 compounds, 1.8% hits; AID 624297; note: potency is the fitted concentration of half-maximal effect; % of control where 0% means no effect; nearly all actives have a fitted effect of over 55% in size
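250 cells/well; 23 nL cpd via pin tool; 48 hr, 37 C, 5% CO2; Hoechst 40 min; imager read of total nuclear intensity, ex 405/em 500-530 nm.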
KB-3-1 cytotox: kills parental KB-3-1 adenocarcinoma cells | KB-3-1 viability, CellTiter-Glo ATP luminescence, 72 h | 400,000 compounds, 1.4% hits | Potency, µM (doses to about 46.1 µM), usual class: cytotoxic; note: potency is the fitted concentration of half-maximal effect; % is set by controls: 0 for no effect and ±100 for the full control effect; nearly all actives have a fitted effect of over 60% in size
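72 h, 37 °C compound treatment of KB-3-1 parental cells; CellTiter-Glo added, 10 min, luminescence read. Data corrected against DMSO-only plates and normalized before curve fitting.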
hERG WT inh: KCNH2 (human, wildtype) channel inhibition. Q12809. U2OS, BacMam KCNH2, thallium flux FluxOr; stronger effect = lower value. activity change, % at 1.84 µM. 340,000 compounds, 0.37% hits. AID 720551;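 active = maximum activity change below -70%; inconclusive = maximum activity change between -70% and -50%; inactive = maximum activity change above -50%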; note: % is set by controls: 0 for no effect and ±100 for the full control effect
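U2OS cells transduced with wild-type KCNH2 virus are loaded with FluxOr dye for 45 min, and thallium flux is measured in kinetic reads before and after stimulation buffer. Rate constants are normalized to DMSO controls.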
KB-V1 cytotox: KB-V1 MDR subline cytotoxicity; KB-V1 MDR cells viability, CellTiter-Glo, 72 h; Potency, µM (doses to about 46.1 µM), actives largely listed as cytotoxic; 400,000 compounds, 3.4% hits; note: potency is the fitted concentration of half-maximal effect; % is set by controls: 0 for no effect and ±100 for the full control effect; nearly all actives have a fitted effect of over 60% in size
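Potencies derive from concentration-effect curves fitted to normalized luminescence (CellTiter-Glo) of KB-V1 cells treated for 72 h at 37 degrees C in phenol-red-free DMEM containing 10% FBS.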
* hit, by the source's call; i = inactive; u = inconclusive; x = no result given. Hits are enriched below; roughly 7.6% of the tested compounds scored in any of these assays. Unless noted, calls come from the whole dose curve; as a rule, active = well fitted curve in the direction sought with a large enough effect; inconclusive = small, poorly fitted or top-dose-only effect, or another doubt; inactive = no such curve, though single readings can be large; an effect the other way counts as inactive or inconclusive.

SMILES	KCNH2 3.1 inh	MCF10A rereplic	SW480 rerep	KB-3-1 cytotox	hERG WT inh	KB-V1 cytotox
Cc1ccc(N(CN2CCCC2=O)C(=O)c2ccc(C)c(C)c2)cc1	5	5%	-8%	i	-13	8.2µM*
O=C(O)CCCc1ccc2c(c1)CCc1ccccc1-2	4	-5%	-4%	2.9µM*	-1	2.1µM*
Cc1cc(Cl)ccc1N(CC(=O)N=Nc1c(O)[nH]c2ccccc12)S(C)(=O)=O	-13	-2%	2%	i	-4	i
CCC(C)(C)NC(=S)Nc1ccc(-c2nc3ccc(C)cc3s2)cc1	11	u	u	i	-1	i
O=c1/c(=C\c2cccc(O)c2)sc2nc(-c3ccccc3)c(-c3ccccc3)n12	-7	4.6µM*	-6%	i	-7	i
COc1ccc(S(=O)(=O)N2CCSC2c2ccc(OC)c(OC)c2)cc1 (configuration not stated)	-13	u	-2%	i	-11	i
Cn1c(=O)c2c(ncn2Cc2cccc(Cl)c2)n(C)c1=O	14	-5%	5%	u	-7	u
O=CNCc1nc2ccccc2n1CCc1ccccc1	-18	u	2.9µM*	i	-3	u
CN(C)S(=O)(=O)c1cccc(NC(=S)Nc2cc(Cl)cc(Cl)c2)c1	3	20%	-6%	u	-2	18µM*
CCN(CC(=O)Nc1c(F)cccc1F)C(=O)c1ccccc1F	-5	0%	-1%	i	-25	i
COc1ccc(NC(=O)CSc2nc3sc(C)cc3c(=O)n2C)c(OC)c1	6	3%	-2%	i	-3	8.2µM*
Cc1cccc(C)c1-n1nnnc1C(c1ccccc1)N1CCN(C/C=C/c2ccccc2)CC1 (configuration not stated)	x	x	x	i	x	i
Cc1cc(C)cc(OCC(=O)OC(C)C(=O)Nc2ccc(Cl)cn2)c1 (configuration not stated)	-12	29%	-488%	i	-10	i
CN1CCN(c2ccc(Cl)cc2NC(=O)c2cc(=O)[nH]c3ccccc23)CC1	-5	0%	11%	i	8	i
CCC(C)(C)n1nnnc1C(c1cccnc1)N1CCN(c2cccc(C(F)(F)F)c2)CC1 (configuration not stated)	-22	u	u	u	-1	u
CCCCn1c(=O)c2c(O)cc(=O)oc2c2ccccc21	-10	-5%	-10%	i	u	4.6µM*
COc1ccc(NC(=O)c2cnc3ccccn3c2=O)c(OC)c1	-4	-1%	-9%	u	-6	i
CCCc1cc(N2CCCC(C(=O)Nc3cc(Cl)ccc3OC)C2)n2ncnc2n1 (configuration not stated)	-24	17%	-10%	i	28	13µM*
C=CCn1c(SCC(=O)NCC)nc2sc3c(c2c1=O)CCC3	-2	-14%	-9%	i	11	i
Cc1sc2nc(C3CC3)nc(SCC(=O)N3CCc4ccccc4C3)c2c1C	19	u	3%	i	3	5.8µM*
COc1cccc(-c2cnc3c(NC=O)cc(-c4ccccc4)cn23)c1	x	x	x	5.2µM*	x	7.3µM*
COC(=O)C1=CN(C(C)c2ccccc2)C=C(C(=O)OC)C1c1cc(OC)c(OC)c(OC)c1 (configuration not stated)	-8	u	21µM*	i	21	i
COc1cccc(CN2CCCN(S(=O)(=O)c3ccc(Br)cc3)CC2)c1	4	u	u	i	-88*	u
CCOc1cc(NC(=S)Nc2cccc(OC)c2)c(OCC)cc1NC(=O)C(C)C	3	2%	8%	i	0	i
O=C(/C=C/c1ccco1)Nc1nnc(-c2ccco2)s1	-6	5.8µM*	u	u	-2	u
SMILES	KCNH2 3.1 inh	MCF10A rereplic	SW480 rerep	KB-3-1 cytotox	hERG WT inh	KB-V1 cytotox
CCOC(=O)c1sc2nccc(N(C)C)c2c1N=CNOCc1ccccc1	-12	21µM*	u	u	12	9.2µM*
Cc1csc(=O)n1CC(=O)OCC(=O)Nc1ccc(F)c(F)c1F	1	x	x	i	-1	i
O=C(CSc1nncn1-c1ccccc1)Nc1cc(Cl)cc(Cl)c1	-7	0%	-3%	i	7	i
CCn1c(=O)cc(SCC(=O)NCc2ccc(C)o2)c2ccccc21	3	21µM*	-2%	i	1	u
O=C(CSc1nnnn1-c1cccnc1)Nc1ccc(F)cc1F	4	-1%	9%	i	4	i
Cc1cc(C)cc(Cn2c3ccc(NC(=O)NCCc4cccs4)cc3c(=O)n2C)c1	x	x	x	i	x	i
Cc1ccc(N(CC(=O)Nc2ccc(S(=O)(=O)N3CCOCC3)cc2)S(C)(=O)=O)cc1C	9	2%	3%	i	-6	23µM*
Cc1nnc2c3ccccc3c(-c3ccc(O)cc3)nn12	2	22%	-8%	u	-12	u
CC(=O)c1cn(C2OC(CO)C3OC(C)(C)OC32)c(=O)n(C)c1=O (configuration not stated)	-2	-3%	-25%	i	3	i
O=C(NCCc1ccccc1)c1nc(-c2ccc(Cl)cc2)n2c1CCCCC2	x	x	x	i	x	i
COc1ccc(NC(=O)Nc2ccon2)cc1OC	6	0%	-2%	i	-4	i
CC(=O)c1cccc(NC(=O)c2nc(-c3ccc(C)cc3)n3c2CCCCC3)c1	x	x	x	i	x	i
CC(C)Cc1ccc(S(=O)(=O)Nc2cccnc2)cc1	6	14%	4.6µM*	i	-14	i
O=C(COc1ccccc1[N+](=O)[O-])N(Cc1ccco1)c1ccccn1	x	x	x	i	x	i
O=C(NC(=S)Nc1ccccc1Br)C1CCCCC1	-1	u	0%	i	-7	16µM*
O=C(OCn1ncc(Br)c(Br)c1=O)c1ccc(F)cc1	0	4.6µM*	4.1µM*	3.3µM*	-4	5.2µM*
O=C(NCCc1nc2ccccc2[nH]1)/C(=C/c1ccc2c(c1)OCO2)NC(=O)c1ccc(Cl)cc1Cl	-107*	u	10%	i	-165*	i
Cn1c(=O)c2c(ncn2CCOc2cccc(Br)c2)n(C)c1=O	1	7%	6%	10µM*	4	u
Cc1sc(-c2cccnc2)nc1OC(=O)C1CC1	8	2%	u	i	1	i
CN(C(=O)c1cccc(NC(=O)Cc2cccc(NC(=O)C3CCN(C(=O)C4CC4)CC3)c2)c1)C1CCC1	2	u	-6%	i	4	i
